Unmarked numbers belong to inactive results. Calls come from the whole dose curve; as a rule, active = well fitted curve in the direction sought with a large enough effect; inconclusive = small, poorly fitted or top-dose-only effect, or effect the other way, or another doubt; inactive = no such curve, though single readings can be large or run the other way.
target: Pyruvate kinase PKLR (Homo sapiens) (UniProt P30613); experiment: Secondary Concentration-Response Assay for Activators of Human Liver Pyruvate Kinase: for Probe SAR; settings: purified hPK-L, ATP production, Kinase-Glo luminescence; series mostly up to 58.3 µM; activity change, positive = activation: at the top concentration;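 note: 0% = uninhibited enzyme wells on each plate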
How it was run: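 Purified human liver pyruvate kinase (0.1 nM) incubated 1 h at room temperature with compound, 0.5 mM PEP and 0.1 mM ADP in imidazole buffer pH 7.2; ATP formed read by Kinase-Glo luminescence, normalized to uninhibited wells.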

Chain of Pyruvate kinase PKLR (Homo sapiens) (P30613 whole entry, looked up): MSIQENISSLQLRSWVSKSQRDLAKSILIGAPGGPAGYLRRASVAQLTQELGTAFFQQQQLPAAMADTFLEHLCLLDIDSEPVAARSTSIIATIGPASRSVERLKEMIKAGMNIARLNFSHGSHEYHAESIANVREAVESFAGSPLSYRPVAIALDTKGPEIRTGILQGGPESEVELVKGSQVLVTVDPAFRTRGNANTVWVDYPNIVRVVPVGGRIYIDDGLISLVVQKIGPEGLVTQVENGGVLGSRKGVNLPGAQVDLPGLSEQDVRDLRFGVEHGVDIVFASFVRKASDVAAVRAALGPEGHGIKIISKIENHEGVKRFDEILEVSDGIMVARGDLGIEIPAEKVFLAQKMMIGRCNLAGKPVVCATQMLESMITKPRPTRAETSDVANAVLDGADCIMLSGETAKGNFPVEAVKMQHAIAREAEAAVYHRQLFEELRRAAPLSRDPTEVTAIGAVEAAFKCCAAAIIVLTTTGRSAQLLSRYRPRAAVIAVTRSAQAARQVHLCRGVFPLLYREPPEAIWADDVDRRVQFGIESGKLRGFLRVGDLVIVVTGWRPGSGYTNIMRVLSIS

| Compound | activity change, positive = activation |
| --- | --- |
| O=C1c2ccccc2C(=O)N1c1cc(=O)c2ccccc2[nH]1 | 3.65% |
| CNc1cccc(S(=O)(=O)N2CCN(S(=O)(=O)c3ccc4c(c3)OCCO4)CC2)c1 | 17.7% |
| Cc1ccc(NS(=O)(=O)c2ccc3c(c2)N(C)CCO3)cc1C | 8.48% |
| Cc1ccc(NS(=O)(=O)c2cc3c(cc2F)NC(=O)CC3)cc1C | 8.84% |
| CCNc1cccc(S(=O)(=O)N2CCCN(S(=O)(=O)c3ccc4c(c3)OCCO4)CC2)c1 | 25.5% |
| O=C1CCc2cc([S+](=O)([O-])NC3CCOCC3)ccc2N1 | -3.54% |
| Cc1ccc(NS(=O)(=O)c2cc3c(cc2Cl)NC(=O)CO3)cc1C | 2.95% |
| Cc1ccc(NS(=O)(=O)c2ccc3c(c2)oc(=O)n3C)cc1C | 8.8% |
| O=S1(=O)N=C(Oc2ccccc2)c2ccccc21 | -3.69% [at 82.8 µM] |
| Cc1ccc(Cl)cc1NS(=O)(=O)c1cc2c(cc1F)NC(=O)CC2 | -12.6% |
| Cc1ccc(NS(=O)(=O)c2ccc(Cl)cc2)cc1C | 10.6% |
| Cc1ccc(NS(=O)(=O)c2cc3c(cc2N(C)C)NC(=O)CC3)cc1C | 8% |
